# Assay results from paper PMC11574364.
# Assays:
# Assay in all cases: protein domain microarray probed with biotinylated miRNA; Domain array: 20 mM Tris-HCl pH 7.4, 200 mM KCl, 0.2 mM EDTA, 0.05% NP40, 2 ug/ul heparin, overnight 4 C. ORF array: PBS pH 7.0 with RNase inhibitor, 100 ng RNA; high values mean tight binding
# Settings in all cases: ssRNA
# RBM12(3) = molecular target: T1, RBM12(3) (Homo sapiens, UniProt Q9NTZ6)
# T1 sequence: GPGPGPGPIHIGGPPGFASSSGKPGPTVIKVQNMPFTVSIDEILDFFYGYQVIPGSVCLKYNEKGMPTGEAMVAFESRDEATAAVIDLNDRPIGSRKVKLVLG
# RBM41 = molecular target: T2, RBM41 (Homo sapiens, UniProt Q96IZ5)
# T2 sequence: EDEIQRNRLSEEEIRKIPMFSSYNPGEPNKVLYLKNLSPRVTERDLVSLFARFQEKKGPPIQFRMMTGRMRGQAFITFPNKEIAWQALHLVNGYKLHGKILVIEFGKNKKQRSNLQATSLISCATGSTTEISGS
# RBM15 = molecular target: T3, RBM15 (Homo sapiens, UniProt Q96T37)
# T3 sequence: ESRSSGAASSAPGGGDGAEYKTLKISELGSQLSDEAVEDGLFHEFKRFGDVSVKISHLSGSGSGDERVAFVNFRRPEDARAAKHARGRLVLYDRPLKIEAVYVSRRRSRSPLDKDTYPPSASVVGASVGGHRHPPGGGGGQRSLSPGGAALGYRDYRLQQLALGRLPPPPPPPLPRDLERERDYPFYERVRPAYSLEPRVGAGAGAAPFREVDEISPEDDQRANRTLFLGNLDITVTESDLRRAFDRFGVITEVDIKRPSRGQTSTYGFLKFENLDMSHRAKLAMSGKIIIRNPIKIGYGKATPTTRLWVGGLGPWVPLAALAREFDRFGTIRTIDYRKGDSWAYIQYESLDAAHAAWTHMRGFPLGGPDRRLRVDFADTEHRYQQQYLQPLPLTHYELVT
# ASCC1 = ASCC1 (Homo sapiens, UniProt Q8N9N2)
# TDRKH(1-2) = molecular target: T4, TDRKH(1-2) (Homo sapiens, UniProt Q9Y2W6)
# T4 sequence: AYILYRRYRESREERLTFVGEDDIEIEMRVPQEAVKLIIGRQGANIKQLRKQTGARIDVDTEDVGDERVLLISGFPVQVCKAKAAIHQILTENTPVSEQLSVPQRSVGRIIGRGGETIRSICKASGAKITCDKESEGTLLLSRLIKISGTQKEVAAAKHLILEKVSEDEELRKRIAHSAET
# RBMS1 = molecular target: T5, RBMS1 (Homo sapiens, UniProt P29558)
# T5 sequence: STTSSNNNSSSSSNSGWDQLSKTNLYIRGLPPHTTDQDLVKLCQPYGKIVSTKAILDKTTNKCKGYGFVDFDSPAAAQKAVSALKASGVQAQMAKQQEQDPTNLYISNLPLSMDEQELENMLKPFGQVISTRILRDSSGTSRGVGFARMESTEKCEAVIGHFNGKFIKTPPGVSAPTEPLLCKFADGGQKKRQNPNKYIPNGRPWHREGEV
# RBM15B = molecular target: T6, RBM15B (Homo sapiens, UniProt Q8NDT2)
# T6 sequence: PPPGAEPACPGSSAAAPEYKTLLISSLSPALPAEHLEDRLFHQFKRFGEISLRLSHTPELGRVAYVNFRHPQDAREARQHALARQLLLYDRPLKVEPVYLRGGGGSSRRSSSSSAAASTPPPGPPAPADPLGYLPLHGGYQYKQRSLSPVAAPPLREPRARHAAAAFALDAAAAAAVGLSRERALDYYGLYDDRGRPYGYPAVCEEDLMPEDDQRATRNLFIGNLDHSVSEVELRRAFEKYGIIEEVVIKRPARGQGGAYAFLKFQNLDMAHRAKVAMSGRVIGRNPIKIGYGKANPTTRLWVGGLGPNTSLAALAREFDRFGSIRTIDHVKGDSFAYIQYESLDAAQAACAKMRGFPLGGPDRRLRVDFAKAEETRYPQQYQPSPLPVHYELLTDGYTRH
# RBMY1C = RBMY1C (Homo sapiens, UniProt P0DJD4)
# THOC4 = THOC4 (Homo sapiens, UniProt Q86V81)
# SF1 = molecular target: T7, SF1 (Homo sapiens, UniProt Q15637)
# T7 sequence: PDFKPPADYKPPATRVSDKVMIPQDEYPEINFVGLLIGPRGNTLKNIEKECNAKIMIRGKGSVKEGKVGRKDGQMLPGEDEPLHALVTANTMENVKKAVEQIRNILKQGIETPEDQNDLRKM
# RBMY1C, sequence (P0DJD4 1-110): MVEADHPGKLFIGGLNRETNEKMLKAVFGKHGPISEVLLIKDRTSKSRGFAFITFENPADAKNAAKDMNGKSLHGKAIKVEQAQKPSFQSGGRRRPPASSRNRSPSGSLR
# ASCC1, sequence (Q8N9N2 79-168): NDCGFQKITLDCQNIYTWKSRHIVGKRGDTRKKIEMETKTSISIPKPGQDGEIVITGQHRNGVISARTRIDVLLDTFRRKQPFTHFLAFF
Sequence,binding signal (RBM12(3)) [fluorescence intensity],binding signal (RBM41) [fluorescence intensity],binding signal (RBM15) [fluorescence intensity],binding signal (ASCC1) [fluorescence intensity],binding signal (TDRKH(1-2)) [fluorescence intensity],binding signal (RBMS1) [fluorescence intensity],binding signal (RBM15B) [fluorescence intensity],binding signal (RBMY1C) [fluorescence intensity],binding signal (THOC4) [fluorescence intensity],binding signal (SF1) [fluorescence intensity]
AGAGGUAGUAGGUUGCAUAGUU,26.4 ± 4.72,818 ± 64.1,525 ± 1.24,24.9 ± 3.57,29.6 ± 0.502,365.1 ± 1.24,242 ± 10.9,1860 ± 11.9,49.2 ± 7.5,–
UAGCUUAUCAGACUGAUGUUGA,–,–,134 ± 18.6,–,–,29.7 ± 0.537,30.7 ± 4.65,371 ± 23,–,–
UGAGGUAGUAGGUUGUGUGGUU,44.9 ± 5.61,435 ± 24.3,501 ± 99.1,45.53 ± 0.0141,93.1 ± 19.1,341 ± 18.8,268 ± 141,1360 ± 26.2,133 ± 30,24.25 ± 0.205
UGAGGUAGUAGGUUGUAUGGUU,35.9 ± 0.728,350 ± 12.9,537 ± 29.7,22.5 ± 1.64,45.7 ± 2.46,316 ± 53.1,309 ± 16.6,1200 ± 27.5,91.8 ± 21.8,24.7 ± 4.35
UGAGGUAGUAGGUUGUAUAGUU,–,45.9 ± 18.9,82.1 ± 15.2,–,–,78.2 ± 3.38,42.7 ± 8.55,643 ± 42.4,–,–
CAGUGCAAUGAUGAAAGGGCAU,27.1 ± 4.43,284 ± 7.83,315.16 ± 0.212,–,40.4 ± 7.05,166 ± 3.01,128 ± 12.3,1150 ± 31.6,40.5 ± 0.424,107.4 ± 0.728
